# From PubChem BioAssay AID1159580 (chemical genetic matrix, 2015)
# The campaign covered roughly 5,500 compounds. About 2,000 (36%) were called active. Another 18% or so got no clear call; they are omitted. This is one part of the list. A number with no mark means an inactive call. Cut-off read from the data, not from the text of the source: active = normalized growth mostly below about 0.91 (no sharp cut-off); inconclusive = no clear call, values can overlap the other calls; inactive = mostly above about 0.92.
# Assay: chemical genetic growth profiling, strain panel (AID 1159580);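 note: tested at 20 µM; growth read once vehicle control cultures reached saturation at 30 °C; 1 = growth at the plate median or of vehicle wells; lower values mean less growth of the strain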
# Details: S. cerevisiae deletion strains, growth OD
# [1] = locus YAL040C, strain CLN3, active compounds read low
# [2] = locus YCL061C, strain MRC1 (second series), active compounds read low
# [3] = locus YDR363W, strain ESC2, active compounds read low
# [4] = locus YER002W, strain NOP16, active compounds read low
# [5] = locus YGR078C, strain PAC10, active compounds read low
# [6] = locus YNL175C, strain NOP13, active compounds read low
# [7] = locus YNL197C, strain WHI3, active compounds read low
# [8] = locus YOR083W, strain WHI5 (second series), active compounds read low
compound,measurement,setting,value
Cc1nccc2c1[nH]c1ccccc12,normalized growth,"locus YAL013W, strain DEP1, active compounds read low",1.01
same,normalized growth,"locus YAL021C, strain ccr4, active compounds read low",0.956
same,normalized growth,"locus YAL026C, strain drs2, active compounds read low",0.975
same,normalized growth,"locus YAL030W, strain snc1, active compounds read low",0.992
same,normalized growth,[1],1.11
same,normalized growth,"locus YBL061C, strain skt5, active compounds read low",0.975
same,normalized growth,"locus YBR009C, strain hhf1, active compounds read low",0.971
same,normalized growth,"locus YBR023C, strain chs3, active compounds read low",0.974
same,normalized growth,"locus YBR171W, strain sec66, active compounds read low",0.969
same,normalized growth,"locus YBR231C, strain swc5, active compounds read low",0.972
same,normalized growth,"locus YBR279W, strain paf1, active compounds read low",0.991
same,normalized growth,"locus YCL011C, strain gbp2, active compounds read low",0.965
same,normalized growth,"locus YCL016C, strain dcc1, active compounds read low",0.99
same,normalized growth,[2],1.01
same,normalized growth,"locus YCL069W, strain vba3, active compounds read low",0.977
same,normalized growth,"locus YCR088W, strain abp1, active compounds read low",0.977
same,normalized growth,"locus YDL005C, strain med2, active compounds read low",0.965
same,normalized growth,"locus YDL040C, strain nat1, active compounds read low",0.983
same,normalized growth,"locus YDR001C, strain nth1, active compounds read low",0.991
same,normalized growth,"locus YDR069C, strain doa4, active compounds read low",0.941
same,normalized growth,"locus YDR137W, strain rgp1, active compounds read low",0.967
same,normalized growth,"locus YDR159W, strain sac3, active compounds read low",0.989
same,normalized growth,"locus YDR195W, strain ref2",1.03
same,normalized growth,"locus YDR297W, strain sur2, active compounds read low",0.976
same,normalized growth,"locus YDR334W, strain swr1, active compounds read low",0.971
same,normalized growth,"locus YDR335W, strain msn5, active compounds read low",0.975
same,normalized growth,[3],1
same,normalized growth,"locus YDR392W, strain spt3, active compounds read low",0.963
same,normalized growth,"locus YEL003W, strain gim4, active compounds read low",0.983
same,normalized growth,"locus YEL037C, strain rad23, active compounds read low",0.983
same,normalized growth,"locus YEL061C, strain CIN8 (second series), active compounds read low",0.944
same,normalized growth,[4],0.991
same,normalized growth,"locus YER015W, strain faa2, active compounds read low",0.991
same,normalized growth,"locus YER016W, strain bim1, active compounds read low",0.984
same,normalized growth,"locus YER111C, strain swi4, active compounds read low",0.973
same,normalized growth,"locus YER155C, strain BEM2 (second series), active compounds read low",0.954
same,normalized growth,"locus YFR010W, strain ubp6, active compounds read low",0.955
same,normalized growth,"locus YGL167C, strain pmr1, active compounds read low",0.996
same,normalized growth,"locus YGL173C, strain kem1, active compounds read low",0.981
same,normalized growth,"locus YGL227W, strain vid30, active compounds read low",0.976
same,normalized growth,"locus YGL240W, strain doc1, active compounds read low",0.968
same,normalized growth,"locus YGL253W, strain hxk2, active compounds read low",0.959
same,normalized growth,[5],1.02
same,normalized growth,"locus YHR013C, strain ard1, active compounds read low",0.951
same,normalized growth,"locus YHR027C, strain rpn1, active compounds read low",0.996
same,normalized growth,"locus YHR030C, strain SLT2, active compounds read low",1.05
same,normalized growth,"locus YHR079C, strain IRE1, active compounds read low",1.06
same,normalized growth,"locus YHR142W, strain chs7, active compounds read low",0.97
same,normalized growth,"locus YJL092W, strain hpr5, active compounds read low",0.963
same,normalized growth,"locus YJL095W, strain BCK1 (second series), active compounds read low",0.972
same,normalized growth,"locus YJL095W, strain BCK1, active compounds read low",1.03
same,normalized growth,"locus YJL115W, strain asf1, active compounds read low",0.975
same,normalized growth,"locus YJL129C, strain trk1, active compounds read low",0.959
same,normalized growth,"locus YJL154C, strain vps35, active compounds read low",0.981
same,normalized growth,"locus YJL164C, strain tpk1, active compounds read low",0.993
same,normalized growth,"locus YJL166W, strain qcr8, active compounds read low",0.972
same,normalized growth,"locus YJL187C, strain SWE1, active compounds read low",0.962
same,normalized growth,"locus YJR066W, strain TOR1, active compounds read low",0.972
same,normalized growth,"locus YKL160W, strain elf1, active compounds read low",0.995
same,normalized growth,"locus YKR026C, strain gcn3, active compounds read low",0.983
same,normalized growth,"locus YKR091W, strain srl3, active compounds read low",0.973
same,normalized growth,"locus YLL001W, strain dnm1, active compounds read low",0.977
same,normalized growth,"locus YLL026W, active compounds read low",0.999
same,normalized growth,"locus YLL041C, strain sdh2, active compounds read low",0.979
same,normalized growth,"locus YLR027C, strain aat2, active compounds read low",0.995
same,normalized growth,"locus YLR113W, strain HOG1, active compounds read low",1.04
same,normalized growth,"locus YLR221C, strain rsa3, active compounds read low",0.971
same,normalized growth,"locus YLR258W, strain gsy2, active compounds read low",0.991
same,normalized growth,"locus YLR262C, strain YPT6 (second series), active compounds read low",0.956
same,normalized growth,"locus YLR320W, strain mms22, active compounds read low",0.97
same,normalized growth,"locus YLR342W, strain FKS1, active compounds read low",0.968
same,normalized growth,"locus YLR357W, strain rsc2, active compounds read low",1.04
same,normalized growth,"locus YLR370C, strain arc18, active compounds read low",0.968
same,normalized growth,"locus YLR384C, strain iki3, active compounds read low",0.996
same,normalized growth,"locus YML120C, strain ndi1, active compounds read low",0.982
same,normalized growth,"locus YMR058W, strain fet3, active compounds read low",0.983
same,normalized growth,"locus YMR125W, strain sto1, active compounds read low",1.02
same,normalized growth,"locus YMR129W, active compounds read low",0.984
same,normalized growth,"locus YMR205C, strain PFK2, active compounds read low",1.01
same,normalized growth,"locus YMR231W, strain pep5, active compounds read low",0.977
same,normalized growth,"locus YMR307W, strain GAS1, active compounds read low",1.01
same,normalized growth,"locus YNL071W, strain lat1, active compounds read low",0.973
same,normalized growth,[6],0.39 (active)
same,normalized growth,"locus YNL183C, strain NPR1, active compounds read low",0.993
same,normalized growth,[7],0.955
same,normalized growth,"locus YNL209W, strain ssb2, active compounds read low",0.993
same,normalized growth,"locus YNL248C, strain rpa49, active compounds read low",0.955
same,normalized growth,"locus YNL322C, strain KRE1 (second series), active compounds read low",0.993
same,normalized growth,"locus YNL322C, strain KRE1, active compounds read low",1.01
same,normalized growth,"locus YNR049C, strain mso1, active compounds read low",0.976
same,normalized growth,"locus YOR001W, strain rrp6, active compounds read low",0.943
same,normalized growth,"locus YOR070C, strain gyp1, active compounds read low",0.98
same,normalized growth,"locus YOR080W, strain dia2, active compounds read low",0.986
same,normalized growth,[8],1.03
same,normalized growth,"locus YOR083W, strain WHI5, active compounds read low",0.994
same,normalized growth,"locus YOR106W, strain vam3, active compounds read low",0.958
same,normalized growth,"locus YOR231W, strain MKK1, active compounds read low",1.06
same,normalized growth,"locus YOR265W, strain rbl2, active compounds read low",0.972
same,normalized growth,"locus YOR270C, strain vph1, active compounds read low",0.913
same,normalized growth,"locus YOR290C, strain snf2, active compounds read low",0.994
same,normalized growth,"locus YPL051W, strain arl3, active compounds read low",0.988
same,normalized growth,"locus YPL078C, strain atp4, active compounds read low",0.972
same,normalized growth,"locus YPL106C, strain sse1, active compounds read low",0.978
same,normalized growth,"locus YPL240C, strain hsp82, active compounds read low",0.986
same,normalized growth,"locus YPL241C, strain CIN2, active compounds read low",1.01
same,normalized growth,"locus YPL256C, strain CLN2, active compounds read low",1.04
Cc1c2ccncc2c(C)c2c1[nH]c1ccccc12,normalized growth,[1],0.101 (active)
same,normalized growth,[2],0.0557 (active)
same,normalized growth,"locus YDR150W, strain NUM1, active compounds read low",0.13 (active)
same,normalized growth,[3],0.153 (active)
same,normalized growth,[4],0.0868 (active)
same,normalized growth,[5],0.0788 (active)
same,normalized growth,"locus YMR263W, strain SAP30, active compounds read low",0.362 (active)
same,normalized growth,"locus YNL128W, strain TEP1, active compounds read low",0.083 (active)
same,normalized growth,"locus YNL153C, strain GIM3, active compounds read low",0.0799 (active)
same,normalized growth,[6],0.0703 (active)
same,normalized growth,[7],0.0671 (active)
same,normalized growth,"locus YNL224C, strain SQS1, active compounds read low",0.0631 (active)
same,normalized growth,[8],0.079 (active)
same,normalized growth,"locus YPL055C, strain LGE1, active compounds read low",0.101 (active)
